From PubChem BioAssay

Test: blockers of RIG-like receptor reporter activation – cell-based, Sendai virus stimulus, luciferase, 10K MLSCN set, TLR/RLR signaling modifier project, primary screen (AID 602276);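 also: firefly luciferase from ISG56 promoter only with Renilla not read in this screen; 0% = Sendai virus plus DMSO and 100% = medium plus DMSO without virus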
Conditions: HEK293 RL24 IRF3 luciferase reporter, at 10 µM, hits give high values;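 active = inhibition at or above 50% at 10 µM; inactive = inhibition below 50%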

inhibition, inactive:
CS(=O)(=O)Nc1ccc(C(=O)NCCc2ccccc2)cc1 -13.2%
Cc1ccc(S(=O)(=O)NCCC(=O)OCn2nnc3ccccc3c2=O)cc1 15.2%
O=C(N1CCOCC1)N1CCC(NC(=O)C23CC4CC(CC(C4)C2)C3)CC1 15.6%
COc1ccc(C(=O)N2CCOCC2)cc1Br -0.192%
Cc1ccc(S(=O)(=O)CCc2nnc(NC(=O)c3cnccn3)s2)cc1 10.8%
O=C(C1CCN(S(=O)(=O)Cc2ccccc2)CC1)N1CCN(c2ncccn2)CC1 -3.88%
COc1ccc(C2CC(=O)c3c(C)nc(N4CCN(c5ccccc5)CC4)nc3C2)cc1 (stereo not given) 8.81%
Nc1nonc1C(=O)NCCNCc1cc(Br)ccc1OCc1ccccc1F -2.45%
CCCCN(CC)S(=O)(=O)c1ccc2c(c1)CCCN2C(C)=O 0.955%
Cc1c(Cc2ccccc2)sc(N)c1C(N)=O 9.38%
CCOC(=O)N1CCN(c2cc3nccnc3cc2F)CC1 10.4%
N#Cc1nc(COc2ccccc2)oc1NCCN1CCOCC1 2.21%
O=C(Nc1ccccc1)N1C(=O)C2(OCCO2)c2ccccc21 14.1%
CCOC(=O)C1CCCN(C(=O)c2cc3c(C)nc4ccccc4c3o2)C1 (stereo not given) 14.5%
CC12C(=O)N(CCC(=O)O)C(=O)C1C1C=CC2C1 (stereo not given) 17.6%
CCCC(=O)N1CCN(c2ccc(NC(=O)c3ccc(Br)o3)cc2)CC1 -9.3%
Cc1ccc(Cn2ncc3c(NCCCN4CCOCC4)ncnc32)cc1 22.3%
C/C(N)=C(/C#N)C(=O)COC(=O)COc1ccc(Cl)cc1 18.1%
Nc1c(C(=O)NCCc2ccccc2)nnn1Cc1ccccc1 -11.8%
Cc1ccc(-n2c(Cc3cccn3C)nnc2SCC(=O)NCc2ccc3c(c2)OCO3)cc1 18.7%
COc1ccc(/C=N/n2c(=O)[nH]c3c([nH]c4ccc(C)cc43)c2=O)cc1CN1CCOCC1 -0.771%
C=CCn1c(C)cc(C(=O)CSc2nc3ccccc3c(=O)[nH]2)c1C -41.3%
O=C(NCc1ccco1)C1CCN(S(=O)(=O)N2CCC3(CC2)OCCO3)CC1 0.326%
CCOC(=O)c1c(C)oc2ccc(OCC(=O)N(CC)CC)cc12 8.2%
COc1ccc(-c2cc(C(=O)NCc3ccc(Cl)cc3)no2)cc1OC 14.3%
O=C(Nc1cccnc1N1CCOCC1)c1ccco1 10.9%
COc1ccc2c(-c3cccnc3)cc(=O)[nH]c2c1 13.4%
CC1(C)CC(=O)C2=C(C1)Nc1nc(SCCN3CCOCC3)[nH]c(=O)c1C2c1cccs1 (stereo not given) -3.95%
CCOc1ccc(C(=O)N(Cc2ccc(N(C)C)cc2)C2CCS(=O)(=O)C2)cc1 (stereo not given) 19.7%
CC(C)Oc1ccc(-c2nn(-c3ccccc3)cc2/C=c2\sc3ncnn3c2=O)cc1 -16.4%
CN(C)c1nc(Nc2ccc(Cl)cc2)nc(OCC#N)n1 24.2%
Cc1ccc(C)n1NC(=O)c1ccco1 9.01%
CCC1(C)Cc2c(C#N)c(N)n(-c3ccccc3)c(=O)c2CO1 (stereo not given) -3.47%
O=C1CC(c2ccc(S(=O)(=O)N3CCN(c4ccccc4)CC3)cc2)CN1 (stereo not given) 5.45%
COc1cccc(NC(=O)Cc2nnc(SCC(=O)c3ccccc3)n2C)c1 3.81%
CCCC1CC(C)(C(=O)Cn2[nH]c(=O)ccc2=O)OC1=O (stereo not given) 22.7%
CS(=O)(=O)N(CC(=O)NC1CC1)c1cccc(F)c1 8.69%
COc1ccc2c(c1)CCc1c(C(=O)NCc3cccnc3)noc1-2 -37.2%
CC(=O)Nc1ccc(S(=O)(=O)N(CC(=O)O)Cc2ccccc2)cc1 8.06%
O=S(=O)(NCCc1ccncc1)c1cc(Br)ccc1F 24.5%
